Screening results as filed in PubChem.
In the library only some 21% were active in any assay of this set; here they are far more common.
TDP1 cell CPT – qHTS for Inhibitors of human tyrosyl-DNA phosphodiesterase 1 (TDP1): qHTS in cells in presence of CPT. chicken DT40 Tdp1-/-;hTDP1 cells + 20 nM CPT, ATP luminescence, 48 h. Potency, µM (series often up to 46.2 µM), inactives show at the highest dose activity change, negative = growth inhibition, usual class: inhibitors. 12% of 420,000 active. AID 686979, 2013; also: potency is read from the fitted curve at half-maximal effect; % is scaled to controls: 0 for no effect and ±100 for the full control effect; nearly all actives have a fitted effect of over 55% in size
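Chicken DT40 Tdp1-/- cells complemented with human TDP1, 400 cells/well, exposed to compounds plus 20 nM camptothecin for at least 48 h at 37 C; viability read as ATP content by CellTiter-Glo luminescence.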
DRD3 antagonist – qHTS of D3 Dopamine Receptor Antagonist: qHTS. D3R cells, DiscoveRx beta-arrestin luminescence, antagonist mode; active compounds read low. max response, negative = inhibition, %. 2.5% of 360,000 active; in the data active = max response below about -50%; inconclusive = no clear call, values can overlap the other calls; also: % is scaled to controls: 0 for no effect and ±100 for the full control effect
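Cells plated overnight at 1500 cells/well, then exposed to library compounds with dopamine controls for 90 minutes at 37 degrees C. DiscoveRx reagent added for 30–60 minutes at room temperature; luminescence read, quantitative HTS format.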
TDP1 cell noCPT – qHTS for Inhibitors of human tyrosyl-DNA phosphodiesterase 1 (TDP1): qHTS in cells in absence of CPT | 15% of 420,000 active | DT40 Tdp1-/- hTDP1 cells, no CPT, ATP luminescence, 48 h | AID 686978, 2013 | Potency, µM (top dose mostly 46.2 µM), without a hit: at the highest dose activity change, negative = growth inhibition, hits mostly inhibitors; also: potency is read from the fitted curve at half-maximal effect; % is scaled to controls: 0 for no effect and ±100 for the full control effect; nearly all actives have a fitted effect of over 55% in size
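Chicken DT40 Tdp1-/- cells stably complemented with human TDP1 were seeded at 400 cells/well with DMSO in place of 20 nM camptothecin. After compound pinning, cells grew at least 48 hr at 37 °C; viability read by CellTiter-Glo luminescence.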
IL1B secr inh – qHTS for Inhibitors of Inflammasome Signaling: IL-1-beta AlphaLISA Primary Screen; THP-1 LPS/ATP IL-1B secretion, AlphaLISA, 16 h; active compounds read low; activity change, % at 57.5 µM; 4.7% of 360,000 active; AID 743279, 2014; in the data active = activity change below about -50%; inconclusive = mostly about -30% to -49%; also: % is scaled to controls: 0 for no effect and ±100 for the full control effect
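THP-1 cells pretreated 1 hr with compounds (up to 57.5 uM final), then stimulated with LPS (250 ng/mL final) plus ATP (1.25 mM final); secreted IL-1B measured by AlphaLISA after 16 hr, decreased signal indicating inhibition.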
ClpP mod – qHTS Assay for Activators of ClpP | ATP-dependent Clp protease proteolytic subunit (Bacillus subtilis (strain 168)), P80244 | purified B. subtilis ClpP, FRET peptide cleavage, 20 min | 1.9% of 340,000 active | Potency, µM (series often up to 57.5 µM), without a hit: top-dose activity change, negative = active | AID 651965, 2013; active = well fitted falling curve with a large enough effect; inconclusive = small, poorly fitted or top-dose-only effect; inactive = no such curve, though single readings can be large or run the other way; also: potency is read from the fitted curve at half-maximal effect; the source files actives as falling curves though it sought activators and does not explain the sign; nearly all actives have a fitted effect of over 65% in size
Target sequence (P80244 whole entry, looked up): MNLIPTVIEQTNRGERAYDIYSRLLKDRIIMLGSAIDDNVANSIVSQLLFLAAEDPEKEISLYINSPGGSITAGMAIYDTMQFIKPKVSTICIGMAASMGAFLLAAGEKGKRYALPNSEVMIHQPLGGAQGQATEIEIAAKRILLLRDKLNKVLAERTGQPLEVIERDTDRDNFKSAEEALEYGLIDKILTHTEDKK
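Buffer: 100 mM Tris/HCl pH8, 100 mM KCl, 0.05% low protease BSA, 2.5% glycerol, 0.01% Tween-20. ClpP 10 microg/mL final; 20 min RT; delta FRET normalized to ADEP and DMSO controls.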
DRD3 agonist – qHTS of D3 Dopamine Receptor Agonist: qHTS | D(3) dopamine receptor (Homo sapiens), P35462 | D3R DiscoveRx beta-arrestin cells, luminescence, 90 min | max activation, % | 0.58% of 410,000 active | AID 652048, 2013; in the data active = max activation above about 30%; also: 0% is about no effect
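Agonist mode: compounds and dopamine controls were applied to plated cells for 90 min at 37 degrees C after an overnight attachment at 1500 cells/well. Luminescent read-out followed 30 - 60 minutes at room temperature with DiscoveRx detection reagent.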
* marks the source's active call; other numbers are inactive results. Unless noted, calls follow the shape of the dose curve; as a rule, active = well fitted inhibition curve with a large enough effect; inconclusive = small, poorly fitted or top-dose-only effect; inactive = flat fitted curve, though single readings scatter.

What do the screens show for `O=C(CCN1C(=O)C2C3C=CC(C3)C2C1=O)N1CCN(c2cccc(Cl)c2)CC1` (stereo not drawn)?
TDP1 cell CPT: 16.4µM*; DRD3 antagonist: inconclusive; TDP1 cell noCPT: 16.4µM*; IL1B secr inh: -1.4; ClpP mod: -0.8%; DRD3 agonist: -3.4

Results for CCOC(=O)N1CCN(C(=O)c2ccc3c(c2)N(C)C(=O)/C(=C\c2ccc(OCC)c(OC)c2)S3)CC1 ?
TDP1 cell CPT: inconclusive; DRD3 antagonist: 62.8; TDP1 cell noCPT: 16.4µM*; IL1B secr inh: inconclusive; DRD3 agonist: 45.9*

Results for CCNc1c2c(nc3ccccc13)CC(C)(C)CC2=O ?
TDP1 cell CPT: inconclusive; DRD3 antagonist: -21.3; TDP1 cell noCPT: inconclusive; IL1B secr inh: 21.8; ClpP mod: -7.6%; DRD3 agonist: -16.2

What do the screens show for `Cc1ccc(S(=O)(=O)N2C[C@H]3C(=O)C[C@@H](c4ccccc4F)N(S(=O)(=O)c4ccc(C)cc4)[C@H]3C[C@H]2c2cccc3ccccc23)cc1`?
TDP1 cell CPT: -9.5%; DRD3 antagonist: inconclusive; TDP1 cell noCPT: -21.9%; IL1B secr inh: -9.8; ClpP mod: -1.5%; DRD3 agonist: -5.1

What do the screens show for `COc1cccc(Nc2sc(C(=O)c3ccc(Cl)cc3)c(N)c2C(=O)NCc2ccc(C)cc2)c1`?
TDP1 cell CPT: 2.91µM*; TDP1 cell noCPT: 4.61µM*; ClpP mod: -0.2%; DRD3 agonist: 2.8

How did COc1ccc(C2=NS(=O)(=O)N(C)C(C(=O)NC3CCCCC3)=C2)cc1OC do in these assays?
TDP1 cell CPT: 9.2µM*; DRD3 antagonist: 6.9; TDP1 cell noCPT: 18.4µM*; IL1B secr inh: 1.8; ClpP mod: -0.7%; DRD3 agonist: -2.2

Results for O=C(C[n+]1ccccc1Br)c1ccc2c(c1)CCCC2 ?
TDP1 cell CPT: inconclusive; TDP1 cell noCPT: 20µM*; ClpP mod: -11.7%

How did CCOc1ccccc1CN1CCc2nc(Nc3ccc4c(c3)OCCO4)ncc2C1 do in these assays?
TDP1 cell CPT: inconclusive; TDP1 cell noCPT: inconclusive; ClpP mod: -0.4%; DRD3 agonist: -17.6

What do the screens show for `COc1ccc(NC(=S)N/N=C2\CC(C)(C)Oc3ccc(OC)cc32)cc1`?
TDP1 cell CPT: 5.8µM*; DRD3 antagonist: -24.4; TDP1 cell noCPT: 4.11µM*; IL1B secr inh: -11.5; ClpP mod: -26.8%; DRD3 agonist: 0.3

Results for CN(Cc1ccc(F)cc1)C(=O)c1cc(S(=O)(=O)N2CCCCC2)ccc1N1CCOCC1 ?
TDP1 cell CPT: inconclusive; DRD3 antagonist: 15.9; TDP1 cell noCPT: 16.4µM*; IL1B secr inh: -5.1; ClpP mod: 1.1%; DRD3 agonist: -2.9

Results for COC(=O)Nc1ccc(OCc2ccccc2)cc1 ?
TDP1 cell CPT: -26.5%; DRD3 antagonist: -24.6; TDP1 cell noCPT: -12.7%; IL1B secr inh: -3.4; ClpP mod: 0.6%; DRD3 agonist: -14.4

What do the screens show for `COC(=O)C1=C[C@@H](C(=O)OC)[C@@H]2C3=C(C(=O)[C@@]2(C)NC(=O)c2ccccc2)[C@H](C)n2c(=O)n(C)c(=O)n2[C@@H]3C1`?
TDP1 cell CPT: 4.4%; DRD3 antagonist: 2.9; TDP1 cell noCPT: 3.8%; IL1B secr inh: 56.0; ClpP mod: -0.1%; DRD3 agonist: 6.8

Results for COc1ccc(-c2n(CC(=O)OC3CC(C)CCC3C(C)C)c3ccccc3[n+]2C)cc1 (stereo not drawn) ?
TDP1 cell CPT: 0.461µM*; DRD3 antagonist: -85.6*; TDP1 cell noCPT: 0.411µM*; IL1B secr inh: -200.7*; DRD3 agonist: -26.7
